Assay in all cases: PBM binding z-score (relative to random genomic background probes); higher = stronger binding; sequences stand for … in GC…GCGATTGACAGCGTAGAATGAAGG
Assay [1] concerns PPARg:RXRa DBDmut IVT, anti-RXR (DBD mutation: RXRa K156A/R161A, NR concentration 270 nM, RXRa partner concentration 90 nM). In a few lines:
(§1)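 Binding z-scores were set against random background probes. The data came from custom Agilent 4×180K protein-binding microarrays carrying double-stranded probes with 34-nt variable regions, incubated 1 h with ligand-free nuclear receptor dimers. Partner-specific antibodies detected binding, and scanned fluorescence was regression-normalized.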

For assay [2], the system named is PPARg:RXRa IVT, anti-PPARg (NR concentration 270 nM, RXRa partner concentration 90 nM). An outline of the steps: as §1
In assay [3] the test system is PPARg DBDmut:RXRa IVT, anti-PPARg (DBD mutation: PPARg1 K132A/R137A, NR concentration 270 nM, RXRa partner concentration 90 nM). An outline of the steps:
as §1

For assay [4], the system named is PPARg DBDmut IVT, anti-PPARg (DBD mutation: PPARg1 K132A/R137A, NR concentration 270 nM). In a few lines:
as §1

The subject of assay [5] is PPARg homodimer (NR concentration 180 nM). In a few lines: as §1
Assay [6] deals with PXR:RXRa (NR concentration 270 nM, RXRa partner concentration 90 nM). An outline of the steps:
as §1

The test system of assay [7] is PXR homodimer (NR concentration 270 nM). An outline of the steps:
as §1

For assay [8], the system named is RARa:RXR (NR concentration 270 nM, RXRa partner concentration 90 nM). In a few lines: as §1
Assay [9] relates to RARa homodimer (NR concentration 270 nM). An outline of the steps:
as §1

The subject of assay [10] is RARb:RXRa (NR concentration 270 nM, RXRa partner concentration 90 nM). An outline of the steps:
as §1

Assay [11] has as its system RARb homodimer (NR concentration 270 nM). An outline of the steps:
as §1

Assay [12] has as its system RARg:RXRa (NR concentration 270 nM, RXRa partner concentration 90 nM). An outline of the steps:
as §1

Assay [13] concerns RARg homodimer (NR concentration 270 nM). In a few lines:
as §1

Assay [14] concerns RXRa DBDmut IVT, anti-RXR (DBD mutation: RXRa K156A/R161A, NR concentration 90 nM). In a few lines: as §1
Assay [15] relates to RXRa homodimer (NR concentration 180 nM). In a few lines:
as §1

In assay [16] the test system is THRa:RXRa (NR concentration 90 nM, RXRa partner concentration 90 nM). An outline of the steps: as §1
The subject of assay [17] is THRa homodimer (NR concentration 90 nM). An outline of the steps: as §1
Assay [18] concerns VDR homodimer (NR concentration 270 nM). An outline of the steps: as §1

Results on seven sequences are retold here after the supplement of paper PMC6555819.

In the case of CCTACTGGGCCAAAAAGGTCATTGAAGCCGATAA, the PBM binding z-score is 3.62 in [1]; 3.97 in assay [2]; -0.352 in assay [3]; -0.851 in assay [4]; 3.29 in assay [5]; 4.73 in assay [6]. Besides, the PBM binding z-score in assay [7] was determined as 3.09; in [8], 5.39; in [9], 1.5; in [10], 4.06; in assay [11] it was 4.33; in assay [12], 4.98. In addition, the PBM binding z-score in assay [13] stood at 4.29; in [14], 0.615; in [15], 5.31; in [16] it was 3.08; in assay [17] it was 0.418; in [18], 2.58.
As to ACTTACGGGTCAACGAGGTTATTGCACGCGTATA, the PBM binding z-score in [1] was determined as 3.11; in assay [2], 3.97; in assay [3] it was 1.27; in assay [4], 2.63; in [5], 3.35; in assay [6], 5.53. In addition, the PBM binding z-score in [7] worked out at 5.35; in [8], 5.36; in [9], 1.38; in assay [10], 4.19; in [11], 3.55; in [12] it was 5.66. Moreover, the PBM binding z-score in assay [13] is 4.9; in assay [14], 3.01; in [15] it was 6.27; in [16], 4.05; in assay [17] it was 1.2; in assay [18] it was 4.35.
For the sequence TCGAGTAGGTTACCAATGGGGCATTCACCTTTCT, the PBM binding z-score came out at 3.38 in assay [1]; 2.75 in [2]; 0.0374 in assay [3]; 0.508 in assay [4]; 0.0872 in assay [5]; 0.579 in [6]. Also, the PBM binding z-score in assay [7] is -0.637; in assay [8] it was 1.1; in assay [9] it was -0.777; in [10], 1.13; in [11] it was 1.29; in assay [12] it was 1.38. In addition, the PBM binding z-score is 0.58 in assay [13]; 0.49 in [14]; 0.913 in [15]; 0.504 in assay [16]; -0.317 in [17]; -0.574 in [18].
Consider CTTAGCAGGCCAGGGTCACTCAAGCATTTCGCTT, for which the PBM binding z-score is 1.45 in [1]; 1.72 in assay [2]; -0.582 in assay [3]; -0.865 in assay [4]; 0.785 in assay [5]; 2.67 in assay [6]. Besides, the PBM binding z-score in assay [7] was -0.227; in assay [8], 3.2; in assay [9] it was -0.241; in assay [10], 2.81; in assay [11], 2.87; in assay [12] it was 2.99. The PBM binding z-score was determined as 2.53 in assay [13]; 0.934 in [14]; 3.39 in assay [15]; 2.93 in assay [16]; 1.32 in [17]; 1.28 in [18].
Consider TTACCAAGGTGAAGGTCGTTGGTCCCTCTGTAGA, for which the PBM binding z-score in assay [1] was 2.04; in assay [2], 3.34; in [3], -0.723; in [4] it was -0.44; in [5], 0.993; in assay [6], 1.03. Also, the PBM binding z-score in assay [7] was -0.26; in [8], 1.49; in [9], -0.694; in [10], 2.17; in assay [11] it was 1.98; in [12] it was 1.01. Also, the PBM binding z-score came out at 0.783 in assay [13]; 0.488 in assay [14]; 1.27 in [15]; 2.29 in assay [16]; 1.1 in [17]; 0.98 in [18].
GCAGACAGGTGTAACGCAGGTAACTCAGGGTGGC: the PBM binding z-score in assay [1] is -0.561; in [2], -0.366; in assay [3], -0.91; in assay [4], -1.52; in assay [5] it was -1.12; in assay [6], -0.578. For the same sequence, the PBM binding z-score in [7] is -1.01; in [8], -0.502; in [9], -1.69; in assay [10] it was -0.603; in assay [11], -0.771; in assay [12], -0.375. The PBM binding z-score in assay [13] is -0.631; in assay [14], -0.861; in assay [15], -0.21; in assay [16], 0.816; in assay [17] it was -0.935; in [18] it was -0.598.
Turning to TCTTGTAGATCAAGCAGGTTTAGAAAGCCTGAGT, the PBM binding z-score in assay [1] was 1.37; in [2] it was 0.0829; in [3] it was -0.44; in assay [4], 0.305; in [5], -0.478; in assay [6], 0.273. Further, the PBM binding z-score in assay [7] was -0.0713; in [8], -0.152; in [9], -0.252; in [10], -0.191; in assay [11], -0.518; in assay [12] it was -0.361. The PBM binding z-score in assay [13] was -0.474; in [14], 0.521; in [15] it was -0.16; in assay [16], -0.173; in assay [17] it was -0.583; in assay [18], 0.0833.
